# Experimental data taken from PMC5700166.
# Substitutions are numbered along the chain they refer to.
# Columns and labels:
# Assay in all cases: protein-binding microarray (PBM); PBM: ~300 nM protein, 6 mM HEPES pH 7.8, 80 mM KCl, 0.5 mM EDTA, 0.5 mM EGTA, 6% glycerol, 35 ng/ul poly-dIdC, 1% milk, 1 h, room temperature; Ap Aiptasia and Nv Nematostella (sea anemones) / Co Capsaspora / Aq Amphimedon (sponge) / Dm Drosophila / Hu human; RHD is the Rel homology domain; high values mean tight binding
# Conditions in all cases: dsDNA, one strand shown
# GST-Dm-Relish = target: T1, GST-Dm-Relish (Drosophila melanogaster, UniProt Q94527 99-473)
# T1 sequence: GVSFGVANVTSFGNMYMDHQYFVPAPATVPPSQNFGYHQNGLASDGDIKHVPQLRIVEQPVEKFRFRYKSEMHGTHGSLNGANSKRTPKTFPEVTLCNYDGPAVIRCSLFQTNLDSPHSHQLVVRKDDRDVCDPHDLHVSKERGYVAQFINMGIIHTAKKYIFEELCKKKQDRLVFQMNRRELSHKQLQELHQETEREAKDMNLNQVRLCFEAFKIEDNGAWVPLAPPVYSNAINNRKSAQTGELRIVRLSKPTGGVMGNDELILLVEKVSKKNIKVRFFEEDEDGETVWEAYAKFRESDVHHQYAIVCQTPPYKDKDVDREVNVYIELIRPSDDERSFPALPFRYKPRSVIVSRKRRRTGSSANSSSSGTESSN
# GST-Aq-NF-kB = target: T2, GST-Aq-NF-kB (Amphimedon queenslandica, UniProt A9Y5G7 2-389)
# T2 sequence: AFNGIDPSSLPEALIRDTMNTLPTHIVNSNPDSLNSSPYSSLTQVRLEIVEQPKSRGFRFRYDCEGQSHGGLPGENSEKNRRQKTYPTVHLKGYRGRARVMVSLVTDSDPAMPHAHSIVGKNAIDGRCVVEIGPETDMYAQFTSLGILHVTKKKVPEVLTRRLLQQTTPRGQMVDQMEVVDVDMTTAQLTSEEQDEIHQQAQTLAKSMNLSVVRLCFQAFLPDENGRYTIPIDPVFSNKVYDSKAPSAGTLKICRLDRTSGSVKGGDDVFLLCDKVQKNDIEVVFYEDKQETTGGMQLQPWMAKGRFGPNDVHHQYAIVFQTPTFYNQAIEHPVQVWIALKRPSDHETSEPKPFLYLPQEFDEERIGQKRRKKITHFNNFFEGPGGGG
# GST-Ap-NF-kB RHD = target: T3, GST-Ap-NF-kB RHD (Exaiptasia pallida (Aiptasia), UniProt A0A913YAJ5 2-422)
# T3 sequence: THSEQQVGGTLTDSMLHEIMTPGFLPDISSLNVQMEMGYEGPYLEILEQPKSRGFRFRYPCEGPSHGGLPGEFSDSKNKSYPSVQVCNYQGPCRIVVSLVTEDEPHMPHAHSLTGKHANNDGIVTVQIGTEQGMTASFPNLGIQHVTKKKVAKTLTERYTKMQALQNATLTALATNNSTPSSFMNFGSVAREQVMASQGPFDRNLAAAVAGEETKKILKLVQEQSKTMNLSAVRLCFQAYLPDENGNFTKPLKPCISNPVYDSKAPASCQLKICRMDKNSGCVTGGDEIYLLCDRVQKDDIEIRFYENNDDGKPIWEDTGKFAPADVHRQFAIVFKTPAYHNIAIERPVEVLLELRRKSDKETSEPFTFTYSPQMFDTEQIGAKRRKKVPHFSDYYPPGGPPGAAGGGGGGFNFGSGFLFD
# GST-Co-NF-kB = target: T4, GST-Co-NF-kB (Capsaspora owczarzaki, UniProt F1ARL5 200-546)
# T4 sequence: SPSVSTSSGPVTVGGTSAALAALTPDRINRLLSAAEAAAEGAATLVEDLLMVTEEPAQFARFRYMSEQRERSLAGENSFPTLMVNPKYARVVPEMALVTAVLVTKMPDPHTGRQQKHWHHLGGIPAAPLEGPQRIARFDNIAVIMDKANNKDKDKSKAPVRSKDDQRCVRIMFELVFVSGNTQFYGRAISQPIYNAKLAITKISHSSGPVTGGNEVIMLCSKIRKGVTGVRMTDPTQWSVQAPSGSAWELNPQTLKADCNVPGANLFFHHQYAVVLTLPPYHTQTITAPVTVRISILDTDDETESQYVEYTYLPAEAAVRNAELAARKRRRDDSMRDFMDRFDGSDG
# [1] = target: T5, GST-Nv-NF-kB (Cys allele) (Nematostella vectensis, UniProt E5G601 2-411)
# T5 sequence: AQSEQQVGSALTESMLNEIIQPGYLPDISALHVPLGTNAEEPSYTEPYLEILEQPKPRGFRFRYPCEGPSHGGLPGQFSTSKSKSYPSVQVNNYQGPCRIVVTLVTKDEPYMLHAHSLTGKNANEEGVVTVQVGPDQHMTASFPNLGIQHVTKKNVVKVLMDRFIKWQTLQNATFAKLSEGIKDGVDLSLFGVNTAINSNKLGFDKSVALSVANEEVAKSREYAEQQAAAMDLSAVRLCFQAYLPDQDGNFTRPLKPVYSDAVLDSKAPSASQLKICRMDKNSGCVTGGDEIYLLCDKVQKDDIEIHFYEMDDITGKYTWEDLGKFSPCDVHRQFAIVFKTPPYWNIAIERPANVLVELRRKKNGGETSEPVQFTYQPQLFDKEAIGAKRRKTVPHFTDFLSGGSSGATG
# [2] = target: T6, GST-Nv-NF-kB (Ser allele) (Nematostella vectensis, UniProt A7UNT2 2-411)
# T6 sequence: T5 sequence with Q21R, C66S, S207N, E215Q, V217A, E225K, A268E, D399E
sequence,measurement,setting,value
CCGATTAACATCACGGGATGTACTGATGTTAATCGGGTCTTGATTCGCTTGACGCTGCTG,binding signal,GST-Dm-Relish,5.98 z-score
same,binding signal,GST-Aq-NF-kB,1.26 z-score
CCGATTAACATCACTGGAATTCCTGATGTTAATCGGGTCTTGATTCGCTTGACGCTGCTG,binding signal,GST-Dm-Relish,2.95 z-score
same,binding signal,GST-Aq-NF-kB,1.7 z-score
CCGATTAACATCACAAAATTTCCTGATGTTAATCGGGTCTTGATTCGCTTGACGCTGCTG,binding signal,GST-Dm-Relish,1.74 z-score
same,binding signal,GST-Aq-NF-kB,1.72 z-score
CCGATTAACATCAGGGCTTTCCATGATGTTAATCGGGTCTTGATTCGCTTGACGCTGCTG,binding signal,GST-Dm-Relish,3.94 z-score
same,binding signal,GST-Aq-NF-kB,3.39 z-score
CCGATTAACATCAGGAATTCCAATGATGTTAATCGGGTCTTGATTCGCTTGACGCTGCTG,binding signal,GST-Dm-Relish,2.77 z-score
same,binding signal,GST-Aq-NF-kB,1.38 z-score
CCGATTAACATCACAGGATTTCCTGATGTTAATCGGGTCTTGATTCGCTTGACGCTGCTG,binding signal,GST-Dm-Relish,1.81 z-score
same,binding signal,GST-Aq-NF-kB,1.18 z-score
CCGATTAACATCACCGGAAATCCTGATGTTAATCGGGTCTTGATTCGCTTGACGCTGCTG,binding signal,GST-Dm-Relish,2.06 z-score
same,binding signal,GST-Aq-NF-kB,2.27 z-score
CCGATTAACATCAATAAAATTCCTGATGTTAATCGGGTCTTGATTCGCTTGACGCTGCTG,binding signal,GST-Dm-Relish,1.81 z-score
same,binding signal,GST-Aq-NF-kB,1.79 z-score
CCGATTAACATCACGTACTTTCCTGATGTTAATCGGGTCTTGATTCGCTTGACGCTGCTG,binding signal,GST-Dm-Relish,4.78 z-score
same,binding signal,GST-Aq-NF-kB,2.39 z-score
CCGATTAACATCAAAAAATCTCCTGATGTTAATCGGGTCTTGATTCGCTTGACGCTGCTG,binding signal,GST-Dm-Relish,1.02 z-score
same,binding signal,GST-Aq-NF-kB,1.21 z-score
CCGATTAACATCACGGAAATTCCTGATGTTAATCGGGTCTTGATTCGCTTGACGCTGCTG,binding signal,GST-Dm-Relish,1.83 z-score
same,binding signal,GST-Aq-NF-kB,4.88 z-score
CCGATTAACATCAATGGGTTTCCTGATGTTAATCGGGTCTTGATTCGCTTGACGCTGCTG,binding signal,GST-Dm-Relish,2.98 z-score
same,binding signal,GST-Aq-NF-kB,1.07 z-score
CCGATTAACATCAGTACTTTCCATGATGTTAATCGGGTCTTGATTCGCTTGACGCTGCTG,binding signal,GST-Dm-Relish,5.35 z-score
same,binding signal,GST-Aq-NF-kB,1.95 z-score
CCGATTAACATCACTGGGAGGGCTGATGTTAATCGGGTCTTGATTCGCTTGACGCTGCTG,binding signal,GST-Ap-NF-kB RHD,1.08 z-score
same,binding signal,GST-Co-NF-kB,1.47 z-score
CCGATTAACATCAAAGAGGAGTCTGATGTTAATCGGGTCTTGATTCGCTTGACGCTGCTG,binding signal,[1],1.23 z-score
CCGATTAACATCAAGAACCTTCTTGATGTTAATCGGGTCTTGATTCGCTTGACGCTGCTG,binding signal,[1],1.02 z-score
CCGATTAACATCAATTTGGGAAATGATGTTAATCGGGTCTTGATTCGCTTGACGCTGCTG,binding signal,[1],2.58 z-score
same,binding signal,GST-Co-NF-kB,1.92 z-score
CCGATTAACATCAGTACCTCGTATGATGTTAATCGGGTCTTGATTCGCTTGACGCTGCTG,binding signal,[2],1.04 z-score
CCGATTAACATCACTAGGTAGTCTGATGTTAATCGGGTCTTGATTCGCTTGACGCTGCTG,binding signal,[2],1.04 z-score
CCGATTAACATCACGTGGGGCGTTGATGTTAATCGGGTCTTGATTCGCTTGACGCTGCTG,binding signal,[1],1.36 z-score
CCGATTAACATCACTAGGCGGGATGATGTTAATCGGGTCTTGATTCGCTTGACGCTGCTG,binding signal,GST-Ap-NF-kB RHD,1.56 z-score
same,binding signal,GST-Co-NF-kB,1.92 z-score
CCGATTAACATCATCGCGGGTAGTGATGTTAATCGGGTCTTGATTCGCTTGACGCTGCTG,binding signal,GST-Co-NF-kB,1.37 z-score
CCGATTAACATCAAGGGGGGGGATGATGTTAATCGGGTCTTGATTCGCTTGACGCTGCTG,binding signal,GST-Ap-NF-kB RHD,7.71 z-score
same,binding signal,GST-Co-NF-kB,7.64 z-score
same,binding signal,GST-Dm-Relish,5.31 z-score
CCGATTAACATCAACCCCCCCCCTGATGTTAATCGGGTCTTGATTCGCTTGACGCTGCTG,binding signal,GST-Ap-NF-kB RHD,5.71 z-score
same,binding signal,[2],4.2 z-score
same,binding signal,GST-Co-NF-kB,5.49 z-score
same,binding signal,GST-Dm-Relish,5.26 z-score
CCGATTAACATCAGATAGGTACTTGATGTTAATCGGGTCTTGATTCGCTTGACGCTGCTG,binding signal,[2],2.46 z-score
CCGATTAACATCAACGTGATTTGTGATGTTAATCGGGTCTTGATTCGCTTGACGCTGCTG,binding signal,GST-Co-NF-kB,1.11 z-score
CCGATTAACATCAGGGTATAACGTGATGTTAATCGGGTCTTGATTCGCTTGACGCTGCTG,binding signal,GST-Co-NF-kB,1.1 z-score
CCGATTAACATCATGTCGGGTGATGATGTTAATCGGGTCTTGATTCGCTTGACGCTGCTG,binding signal,GST-Co-NF-kB,1.26 z-score
CCGATTAACATCAACCCCAGCTCTGATGTTAATCGGGTCTTGATTCGCTTGACGCTGCTG,binding signal,GST-Ap-NF-kB RHD,1.01 z-score
same,binding signal,[1],1.21 z-score
same,binding signal,GST-Co-NF-kB,1.8 z-score
same,binding signal,GST-Dm-Relish,1.14 z-score
CCGATTAACATCAGGGCAAAAAATGATGTTAATCGGGTCTTGATTCGCTTGACGCTGCTG,binding signal,GST-Co-NF-kB,1.84 z-score
CCGATTAACATCAAGTACCAGGGTGATGTTAATCGGGTCTTGATTCGCTTGACGCTGCTG,binding signal,GST-Ap-NF-kB RHD,1.05 z-score
CCGATTAACATCACCCCGAACGCTGATGTTAATCGGGTCTTGATTCGCTTGACGCTGCTG,binding signal,GST-Ap-NF-kB RHD,1.59 z-score
same,binding signal,GST-Co-NF-kB,2.02 z-score
CCGATTAACATCACCAAGTATAGTGATGTTAATCGGGTCTTGATTCGCTTGACGCTGCTG,binding signal,GST-Co-NF-kB,1.42 z-score
CCGATTAACATCAATAGTACCGATGATGTTAATCGGGTCTTGATTCGCTTGACGCTGCTG,binding signal,GST-Ap-NF-kB RHD,1.43 z-score
same,binding signal,[1],1.03 z-score
same,binding signal,[2],3 z-score
CCGATTAACATCAGGGAGCCGTATGATGTTAATCGGGTCTTGATTCGCTTGACGCTGCTG,binding signal,GST-Ap-NF-kB RHD,1.18 z-score
CCGATTAACATCAGTGGTACTTGTGATGTTAATCGGGTCTTGATTCGCTTGACGCTGCTG,binding signal,[2],1.44 z-score
same,binding signal,GST-Dm-Relish,1.25 z-score
CCGATTAACATCAAGGGGGGATATGATGTTAATCGGGTCTTGATTCGCTTGACGCTGCTG,binding signal,GST-Ap-NF-kB RHD,5.79 z-score
same,binding signal,[1],4.88 z-score
same,binding signal,GST-Co-NF-kB,6.15 z-score
same,binding signal,GST-Dm-Relish,4.29 z-score
CCGATTAACATCAAGGGGGGGGGTGATGTTAATCGGGTCTTGATTCGCTTGACGCTGCTG,binding signal,GST-Ap-NF-kB RHD,5.14 z-score
same,binding signal,GST-Co-NF-kB,7.25 z-score
same,binding signal,GST-Dm-Relish,5.34 z-score
CCGATTAACATCACCCCCCCCCATGATGTTAATCGGGTCTTGATTCGCTTGACGCTGCTG,binding signal,GST-Ap-NF-kB RHD,4.92 z-score
same,binding signal,[2],3.7 z-score
same,binding signal,GST-Co-NF-kB,7.08 z-score
same,binding signal,GST-Dm-Relish,5.37 z-score
